Screening results: PubChem, National Center for Advancing Translational Sciences (NCATS)
Pf growth 96h: inhibits malaria parasite growth, 96 h | 320,000 compounds, 6.9% hits | P. falciparum luciferase reporter growth, 96 h | Potency, µM (titrated, usually from 28.7 µM), for inactives: at the highest dose activity change, negative = inhibition, usual class: inhibitors; note: potency is the fitted concentration of half-maximal effect
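P. falciparum expressing integrated firefly luciferase, in erythrocytes at 2% hematocrit, 0.05% parasitemia, incubated with compounds 96 h at 37 C, 5% CO2. Growth inhibition read as loss of luminescence; two-generation exposure targets delayed-death apicoplast inhibitors.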
HCMV inh: human cytomegalovirus inhibition. HFF cells, HCMV-luciferase reporter, 72 h; stronger effect = lower value. activity change, negative = inhibition, % at 57.5 µM. 410,000 compounds, 4.5% hits. AID 1259415; in the data active = activity change below about -60%; inconclusive = no clear call, values can overlap the other calls; inactive = above about -39%
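Human foreskin fibroblasts infected with luciferase-reporter HCMV at MOI 1 PFU/cell, compounds at two doses. Luciferase measured 72 h post infection; normalized to buffer-only basal and Salinomycin (10uM) controls.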
Pf growth 48h: P. falciparum growth inhibition at 48 hours (one generation) | 310,000 compounds, 5.9% hits | P. falciparum luciferase growth in erythrocytes, 48 h | AID 504832 | Potency, µM (series often up to 28.7 µM), inactives show at the top dose activity change, negative = inhibition, actives largely listed as inhibitors; note: potency is the fitted concentration of half-maximal effect
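Erythrocytes infected with P. falciparum carrying an integrated firefly luciferase reporter (2% hematocrit, 0.1% parasitemia final) were exposed to compounds in RPMI 1640 with 0.5% Albumax at 37 C, 5% CO2. Growth inhibition was scored as reduced luminescence.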
Sm TGR inh: inhibitors of Schistosoma mansoni thioredoxin glutathione reductase; 360,000 compounds, 3% hits; Potency, µM (titrated, usually from 114 µM), for inactives: at the highest dose activity change, negative = inhibition, actives largely listed as inhibitors; purified TGR, DTNB reduction, TNB absorbance 405 nm; note: potency is the fitted concentration of half-maximal effect; nearly all actives have a fitted effect of over 60% in size
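TGR 20 nM + NADPH 100 uM (dispensed conc.), cpd preinc 15 min RT; start with NADPH (500 uM addition) then DTNB (15 mM addition). Kinetic TNB absorbance, 405 nm filter. Four-parameter Hill fit across titration.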
FBPA Giardia inh: Giardia lamblia aldolase inhibition | purified Giardia FBPA | A8B2U2 | Potency, µM (titrated, usually from 59.6 µM), for the others: top-dose activity, negative = inhibition, actives largely listed as inhibitors | 290,000 compounds, 0.71% hits; note: potency is the fitted concentration of half-maximal effect; nearly all actives have a fitted effect of over 55% in size
Target sequence (A8B2U2 whole entry, looked up): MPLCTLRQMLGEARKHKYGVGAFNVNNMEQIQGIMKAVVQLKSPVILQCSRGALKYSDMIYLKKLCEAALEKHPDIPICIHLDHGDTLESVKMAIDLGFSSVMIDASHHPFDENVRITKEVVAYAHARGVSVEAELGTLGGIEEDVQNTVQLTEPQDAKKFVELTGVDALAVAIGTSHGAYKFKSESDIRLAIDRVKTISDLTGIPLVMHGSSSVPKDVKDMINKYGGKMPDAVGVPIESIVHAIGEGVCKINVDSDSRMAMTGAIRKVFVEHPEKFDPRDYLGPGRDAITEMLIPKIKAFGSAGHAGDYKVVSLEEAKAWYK
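40 nM FBPA preincubated 10 min at RT with compound (up to 57.5 uM final), then substrate plus GAPDH/TPI/NAD/arsenate coupling and diaphorase/resazurin added. Fluorescence read after 20 min at RT, 525/598 nm.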
* marks the source's active call; other numbers are inactive results; [ ] = remark or other dose. In the library only some 14% were active in any assay of this set; here they are far more common. Unless noted, calls come from the whole dose curve; as a rule, active = well fitted curve in the direction sought with a large enough effect; inconclusive = small, poorly fitted or top-dose-only effect, or another doubt; inactive = no such curve, though single readings can be large; an effect the other way counts as inactive or inconclusive. % is set by controls: 0 for no effect and ±100 for the full control effect.

For CC(C)c1ccc(C2=CC(c3ccc(C(C)C)cc3)n3nnnc3N2)cc1 (stereo not drawn) the results were HCMV inh 4 and Sm TGR inh -4%.
`COc1cc(CN2CCN(c3cc(C)ccc3C)CC2)ccc1O` gave HCMV inh -73*, Pf growth 48h 10µM*, Sm TGR inh -16% and FBPA Giardia inh -13%.
For COc1ccc(NC(=O)CSc2nnc3ccc(-c4cccnc4)nn23)c(OC)c1 the results were Pf growth 96h -17%, HCMV inh -11, Pf growth 48h -16% and Sm TGR inh -2%.
Cc1cc2nc3c(=O)[nH]c(=O)[nH]c3nc2c([N+](=O)[O-])c1N was read as Pf growth 96h 0%, HCMV inh 77, Pf growth 48h -26%, Sm TGR inh -27% and FBPA Giardia inh 5µM*.
c1ccc2c(N3CCCCC3)nc(N3CCCC3)nc2c1 was read as Pf growth 96h 4.7µM*, HCMV inh -29, Pf growth 48h 13µM*, Sm TGR inh -21% and FBPA Giardia inh 3%.
CCCn1c2c(c(=N)c3c1CCC3)CCC2 was read as Pf growth 96h inconclusive, HCMV inh -74*, Pf growth 48h 0.37µM*, Sm TGR inh -3% and FBPA Giardia inh 5%.
CC(=O)Nc1nc2n(n1)C(c1ccc(Cl)cc1)C=C(C)N2 (stereo not drawn) was read as Pf growth 96h 27%, HCMV inh -20, Pf growth 48h 3%, Sm TGR inh 14µM* and FBPA Giardia inh -12%.
`COc1ccc(NC(=O)COC(=O)CCNC(=O)c2ccco2)cc1Cl` gave HCMV inh 35.
`COc1cccc(NC(=O)c2csc3c2CCCCC3)c1` gave HCMV inh 81 and Sm TGR inh -1%.
`Nc1ccc2c(c1)C(=NO)c1cc([N+](=O)[O-])ccc1-2` gave HCMV inh -85*.
Screening COc1ccccc1CNC(=O)CCS(=O)(=O)c1ccc(Cl)cc1 returned Pf growth 96h 6%, HCMV inh 5, Pf growth 48h 0% and Sm TGR inh -31%.
`CCc1ccccc1NC(=O)/C(=C/c1ccco1)c1ccccc1` gave Pf growth 96h 1.9µM*, HCMV inh -24, Sm TGR inh 35µM* and FBPA Giardia inh -13%.
For Cc1c(NC(=O)c2cc(-c3cccc(O)c3)on2)c(=O)n(-c2ccccc2)n1C the results were HCMV inh -17 and Sm TGR inh -22%.
For Cc1cccc(-n2nc3c([n+]2[O-])CCc2nonc2-3)c1C the results were Pf growth 96h 9%, HCMV inh 12, Pf growth 48h -8%, Sm TGR inh -5% and FBPA Giardia inh 0%.
`COc1ccc(CCC(=O)NC2CCCN(Cc3ccc(Cl)cc3)C2)cc1OC` (stereo not drawn) gave Pf growth 96h 42%, HCMV inh -29, Pf growth 48h inconclusive, Sm TGR inh -2% and FBPA Giardia inh 4%.
`Cc1ccc(-n2c(-c3ccccc3)c[n+]3c2CCC3)cc1` gave Pf growth 96h 0.74µM*, HCMV inh -95*, Pf growth 48h 1µM* and FBPA Giardia inh 5%.
COc1ccc(C(=O)Nn2c(C)nc3ccccc3c2=O)cc1[N+](=O)[O-] was read as Pf growth 96h inconclusive, HCMV inh -4, Sm TGR inh -6% and FBPA Giardia inh 6%.
For CCCCn1c(N)c(N(CCOC)C(=O)c2ccc(Br)s2)c(=O)[nH]c1=O the results were Pf growth 96h inconclusive, HCMV inh -33, Pf growth 48h -1% and Sm TGR inh -1%.
`Cc1ccc(-n2ncc(C(=O)NCCN3CCN(C)CC3)c2C2CCN(C(=O)OC(C)(C)C)CC2)cc1` gave HCMV inh inconclusive and Sm TGR inh 4%.
`Cc1noc(C)c1C(=O)OC(C)C(=O)Nc1ccc(C(N)=O)cc1` (stereo not drawn) gave Pf growth 96h -14%, HCMV inh -5, Pf growth 48h inconclusive and Sm TGR inh -5%.
`CCC(C(=O)NC1CCCC1)N(C(=O)Cn1nnc(-c2ccc(C)o2)n1)C(C)(C)C` (stereo not drawn) gave Pf growth 96h 2.3µM*, HCMV inh -13, Pf growth 48h inconclusive, Sm TGR inh -36% and FBPA Giardia inh -2%.
`Cc1[nH]c2ccccc2c1C(=O)C(=O)N1c2ccccc2CC1C` (stereo not drawn) gave Pf growth 96h 12µM*, HCMV inh -62*, Pf growth 48h 6.6µM*, Sm TGR inh inconclusive and FBPA Giardia inh -9%.
`CC(C)(CNC(=O)c1cccc(S(=O)(=O)N2CCCCC2)c1)N1CCOCC1` gave HCMV inh -4.
CCOC(=O)c1ccc(N2C(=O)CC(N3CCC(O)(c4ccc(Cl)cc4)CC3)C2=O)cc1 (stereo not drawn) was read as Pf growth 96h 0%, HCMV inh -20, Pf growth 48h -14%, Sm TGR inh 22µM* and FBPA Giardia inh 4%.
For CCOc1ccc(-n2c(SCc3cc(=O)oc4cc(C)ccc34)nnc2-c2cccnc2)cc1 the results were Pf growth 96h inconclusive, HCMV inh -65*, Pf growth 48h inconclusive, Sm TGR inh -1% and FBPA Giardia inh 4%.
`COc1c(Cl)cc(Cl)cc1C(=O)Nc1ccc(NC(=O)c2cccs2)cc1` gave Pf growth 96h 13µM*, HCMV inh inconclusive, Pf growth 48h 9.3µM*, Sm TGR inh 3% and FBPA Giardia inh 4%.
For O=C(CCCOc1ccccc1)Nc1ccc(Cl)cn1 the results were Pf growth 96h 74%, HCMV inh -65*, Pf growth 48h 20%, Sm TGR inh 8% and FBPA Giardia inh 3%.
`O=c1c(Br)c(N2CCCC2)cnn1-c1ccccc1` gave Pf growth 96h 34%, HCMV inh 15, Pf growth 48h 123%, Sm TGR inh 1% and FBPA Giardia inh 3%.
For CN(C)S(=O)(=O)c1cccc(CSCc2cccc(S(=O)(=O)N(C)C)c2)c1 the results were Pf growth 96h -7%, HCMV inh -92*, Pf growth 48h -5%, Sm TGR inh -11% and FBPA Giardia inh 7%.
`Cc1ccc2cc(C#N)c(NCCNC(=O)C3CC3)nc2c1C` gave Pf growth 96h 7%, HCMV inh -88*, Pf growth 48h inconclusive, Sm TGR inh -6% and FBPA Giardia inh 0%.
C=CCCN(C(CC(C)C)C(=O)OC)S(=O)(=O)c1ccccc1Br (stereo not drawn) was read as Pf growth 96h 12µM*, HCMV inh 0, Pf growth 48h inconclusive, Sm TGR inh 34% and FBPA Giardia inh 0%.
C#CC(C)(CC)NC(=O)c1cc2c(n(-c3ccc(Cl)cc3)c1=O)CC(C)(C)CC2=O (stereo not drawn) was read as HCMV inh 18 and Sm TGR inh 1%.
